# Results published in PubChem BioAssay (NCATS).
# Several values for one entry are separate records, joined by “and”; a condition that tells them apart may be missing. Identical values can stand only once. Results filed as inconclusive are left out. A call without a number means that no potency is given here. Where a structure was tested more than once in an assay, its records may differ in their call. Activity calls are given as the source filed them. The call rests on the fitted dose curve; in most records, active means well fitted curve in the direction sought with a large enough effect; inconclusive means small, poorly fitted or top-dose-only effect, or another doubt; inactive means no such curve, though single readings can be large; an effect the other way counts as inactive or inconclusive.
# Legend:
# [1] = Viability qHTS for spleen associated tyrosine kinase inhibitor (SYKi) naive MV4-11 cells (AID 1963823); further: nearly all actives have a fitted effect of over 40% in size
# Summary of the method: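 SYK inhibitor-naive MV4-11 cells, 500 per well, exposed to compounds for 72 hr at 37 C, 5% CO2. Viability read as CellTiter-Glo luminescence after 10 min at room temperature.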
# [2] = Quantitative highthroughput screen to assess conditional lethalithy of NOMO1 cells grown in RPMI1640 with untreated serum (RPMI+s) (AID 1963876); further: nearly all actives have a fitted effect of over 35% in size
# Summary of the method: (§1)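 Each medium arm—HPLM with 10% dialyzed FBS, or RPMI1640 with 5 mM glucose and 10% untreated or dialyzed FBS—was screened against an 11-point, 3-fold compound titration for 48 h at 37 °C, with CellTiter-Glo luminescence as endpoint.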
# [3] = Quantitative highthroughput screen to assess conditional lethalithy of NOMO1 cells grown in Human Plasma-Like Medium with dialyzed fetal bovine serum (HPLM+ds) (AID 1963878); further: nearly all actives have a fitted effect of over 35% in size
# Summary of the method: as §1
# [4] = Quantitative highthroughput screen to assess conditional lethalithy of P12 Ichikawa cells grown in Human Plasma-Like Medium with dialyzed fetal bovine serum (HPLM+ds) (AID 1963879); conditions: Potency: viability; further: nearly all actives have a fitted effect of over 35% in size; on Viability: series mostly up to about 46 µM
# Summary of the method: as §1
# [5] = Quantitative highthroughput screen to assess conditional lethalithy of P12 Ichikawa cells grown in RPMI1640 with dialyzed fetal bovine serum (RPMI+ds) (AID 1963880); conditions: Potency: P12-Ichikawa viability; further: nearly all actives have a fitted effect of over 35% in size
# Summary of the method: as §1
# [6] = Quantitative highthroughput screen to assess conditional lethalithy of P12 Ichikawa cells grown in RPMI1640 with untreated serum (RPMI+s) (AID 1963881); conditions: Potency: viability; further: nearly all actives have a fitted effect of over 35% in size; on Viability: series mostly up to about 46 µM
# Summary of the method: as §1
# [7] = Quantitative highthroughput screen to assess conditional lethalithy of SEM cells grown in Human Plasma-Like Medium with dialyzed fetal bovine serum (HPLM+ds) (AID 1963882); further: nearly all actives have a fitted effect of over 35% in size; on Viability: series mostly up to about 46 µM
# Summary of the method: as §1
# [8] = Quantitative highthroughput screen to assess conditional lethalithy of SEM cells grown in RPMI1640 with unreated serum (RPMI+s) (AID 1963883); further: nearly all actives have a fitted effect of over 35% in size
# Summary of the method: as §1
# [9] = Quantitative highthroughput screen to assess conditional lethalithy of SEM cells grown in RPMI1640 with dialyzed fetal bovine serum (RPMI+ds) (AID 1963884); further: nearly all actives have a fitted effect of over 35% in size; on Viability: series mostly up to about 46 µM
# Summary of the method: as §1
# [10] = Cellular viability qHTS for adrenocortical cancer (ACC) cell line SW-13 (AID 1963989); conditions: SW-13 ACC cells viability, CellTiter-Glo, 48 h; activity (max response): stronger effect = lower value; further: nearly all actives have a fitted effect of over 65% in size;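 on activity (max response): cells grown in serum-free medium with ITS supplement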
# Summary of the method: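 Luminescent ATP read-out (CellTiter-Glo, 20 min at room temperature) measured metabolically competent SW-13 cells after 48 h compound treatment. Final concentrations spanned up to 46 uM; bortezomib served as positive control.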
# [11] = Cellular viability qHTS for adrenocortical cancer (ACC) cell line NCI-H295R (AID 1963990); further: nearly all actives have a fitted effect of over 60% in size
# Summary of the method: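 IC50 and maximal efficacy derive from four-parameter logistic modelling of titration curves, with reads scaled between DMSO-only wells (0%) and doxorubicin hydrochloride (100% inhibition). Compounds spanned up to 46 uM over 48 h.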
# [12] = Quantitative highthroughput screen to assess conditional lethalithy of NOMO1 cells grown in RPMI1640 with dialyzed fetal bovine serum (RPMI+ds) (AID 1963877); further: nearly all actives have a fitted effect of over 30% in size; on Viability: series mostly up to about 46 µM
# Summary of the method: as §1
# Potency means the concentration at half of the fitted maximal effect.
SMILES,Potency [1],Potency [2],Potency [3],Potency [4],Potency [5],Potency [6],Potency [7],Potency [8],Potency [9],activity (max response) [10],Potency [11],Potency [12],Potency [10]
COc1ccccc1-c1cccc(-c2c(O)c3cc(C#N)c(Cl)cc3[nH]c2=O)c1,inactive,17.1 µM (active),6.79 µM (active),4.81 µM (active),8.55 µM (active),10.8 µM (active),8.55 µM (active),2.7 µM (active),5.4 µM (active),-20.9% (inactive),inactive,–,–
O=C(c1ccc(F)cc1)N1CCC[C@H](c2nc(-c3ccc(F)cc3)no2)C1,20.9 µM (active),inactive,inactive,–,–,–,inactive,inactive,inactive,-11.7% (inactive),inactive,inactive,–
N[C@@H](Cc1ccc(O)c(O)c1)C(=O)O,inactive,inactive,–,inactive,–,inactive,inactive,inactive,inactive,3.64% (inactive),inactive,inactive,–
Cc1cc2nc3c(=O)[nH]c(=O)nc-3n(CC(O)C(O)C(O)CO)c2cc1C (configuration not stated),inactive,inactive,–,inactive,inactive,inactive,inactive,inactive,inactive,9.67% (inactive),inactive,inactive,–
NC(=O)N1CCC(CC(=O)N2CCC([C@H]3c4ncc(Br)cc4CCc4cc(Cl)cc(Br)c43)CC2)CC1,5.9 µM (active),–,–,–,–,–,–,–,–,–,–,inactive,–
Cc1cc(C(=O)N2CCN(c3cccc(Cl)c3)CC2)n(-c2ccccc2)n1,1.46 µM (active),7.43 µM (active),–,1.48 µM (active),2.96 µM (active),3.32 µM (active),–,2.64 µM (active),1.87 µM (active),–,447 nM (active),–,355 nM (active)
O=C(O)C(O)Cc1ccc(O)c(O)c1 (configuration not stated),17.1 µM (active),inactive,–,inactive,inactive,inactive,–,–,–,-1.27% (inactive),inactive,13.2 µM (active),–
NS(=O)(=O)NCCNc1nonc1C(=Nc1ccc(F)c(Br)c1)NO,inactive,2.63 µM (active),–,2.34 µM (active),8.31 µM (active),5.24 µM (active),16.6 µM (active),3.31 µM (active),9.33 µM (active),-16.2% (inactive),inactive,8.31 µM (active),–
N#Cc1c(O)c2c(-c3ccc(-c4ccccc4O)cc3)csc2[nH]c1=O,inactive,inactive,inactive,inactive,inactive,inactive,inactive,inactive,–,4.91% (inactive),inactive,–,–
C=CC(=O)N1CCc2ccc(-n3c(=O)ccc4cnc5ccc(-c6cnn(C)c6)cc5c43)cc21,0.632 µM (active),7.43 µM (active),3.72 µM (active),–,7.43 µM (active),7.43 µM (active),–,3.32 µM (active),3.32 µM (active),–,506 nM (active),4.69 µM (active),3580 nM (active)
CCOC(=O)C1=C(C)NC2=C(C(=O)CC(C)(C)C2)C1c1ccc(-c2ccccc2)cc1 (configuration not stated),23.5 µM (active),inactive,–,inactive,inactive,inactive,18.7 µM (active),–,–,-12.6% (inactive),10000 nM (active),–,–
C[C@]12C=CC(=O)C=C1CC[C@@H]1[C@@H]2C(=O)C[C@@]2(C)[C@H]1CC[C@]2(O)C(=O)CO,inactive,–,–,inactive,inactive,inactive,inactive,inactive,inactive,-14.6% (inactive) and 1.01% (inactive),inactive,inactive,–
CC(C(=O)O)c1ccc(-c2ccccc2)c(F)c1 (configuration not stated),inactive,inactive,inactive,–,–,–,14.8 µM (active),–,–,-8.73% (inactive),inactive,inactive,–
COc1ccc(C(=O)CC(=O)c2ccc(C(C)(C)C)cc2)cc1,inactive and 14.8 µM (active),inactive,inactive,inactive,inactive,–,inactive,inactive,inactive,–,inactive,–,–
COc1cc2nccc(Oc3ccc(NC(=O)Nc4ccc(F)cc4F)c(F)c3)c2cc1OC,0.0231 µM (active),inactive,inactive,23.5 µM (active),–,–,0.0105 µM (active),0.209 µM (active),–,-11.6% (inactive),–,–,–
